These molecules were tested on Trypanosoma cruzi (assay: Trypanosoma cruzi phosphomannomutase and mannose-1-phosphate guanylyltransferase assay). Settings: 10 µM.
Assay type: functional
Design: scale not given: direction of the effect not stated beside the values

| SMILES | Percent Effect [%] |
| --- | --- |
| CC(=O)N1CCCC(Cc2cncc(Br)c2)CC1 (stereo not given) | 2.77 |
| COc1ccc(C(CNC(=O)Nc2cn[nH]c2)N2CCOCC2)cc1 (stereo not given) | 4.8 |
| Cc1cn2c(n1)CCC(NC(=O)c1ccc(CS(C)(=O)=O)cc1)C2 (stereo not given) | 7.71 |
| Cc1cc(NC(=O)NCc2ccccc2OC(F)F)n(C)n1 | -7.69 |
| CN(C)CCNC(=O)CNC(=O)N1CCc2c([nH]c3ccc(Cl)cc23)C1 | -2.55 |
| CN(Cc1cscn1)C1CCCN(Cc2noc(C3CC3)n2)C1 (stereo not given) | 2.33 |
| Nc1nc2c(c(=O)[nH]1)CCN(C(=O)c1cccc3nccnc13)C2 | 2.46 |
| Cc1cccc(CNC(CN2CCN(C)CC2)c2ccccc2)c1 (stereo not given) | 3.23 |
| CS(=O)(=O)N1CCCCCC1C1CCN(c2ncccc2C#N)CC1 (stereo not given) | 6.58 |
| Cc1cccc(C(=O)NCCCN2CCN(c3ccccc3)CC2)c1 | -7 |
| CCOc1ccc(-c2ccnc(CC)n2)cc1C(=O)O | 2.9 |
| CS(=O)(=O)N1CCc2c(cccc2NC(=O)CC(F)(F)F)C1 | -2.04 |
| COc1ccccc1Oc1ncccc1CNC(=O)C(C)N1CCCC1 (stereo not given) | 3.4 |
| CCOc1ccnc(N2CCN(C(=O)c3cccnc3O)CC2)n1 | 0.283 |
| CC(C)c1nn(C)c(Cl)c1CNCc1ccc2c(c1)OCCO2 | 3.27 |
| CC(C)COC(C)C(=O)NCc1cc(F)cc(F)c1 (stereo not given) | 1.47 |
| Cc1nc(CN2CCOC(CNc3cccnn3)C2)cs1 (stereo not given) | 3.87 |
| CCS(=O)(=O)N1CCC(c2nnc(Cn3cccn3)n2C2CC2)CC1 | 2.23 |
| OC[C@H]1CC[C@]2(CC1)CN(Cc1ccccn1)Cc1ccccc1O2 | -3.56 |
| O=C(Cc1cccc(F)c1)N1CCCCC1c1ccn2ccnc2n1 (stereo not given) | -3.16 |

| SMILES | Percent Effect [%] |
| --- | --- |
| NC(=O)Nc1cccc(Oc2ccccn2)c1 | -3.99 |
| CC(c1cccnc1)N(C)Cc1csc(-c2ccccn2)n1 (stereo not given) | 6.66 |
| c1cnnc(NCC2CN(Cc3cccc4c3OCCO4)CCO2)c1 (stereo not given) | 9.55 |
| COc1cccc(COCC(=O)N2CCCC(n3ccnc3)C2)c1 (stereo not given) | -6.13 |
| CC(C)C(=O)N1CCN(C(=O)c2cc(C(C)C)on2)[C@H]2CS(=O)(=O)C[C@H]21 | 3.4 |
| CC(NC(=O)NCCN1CCCCCC1=O)c1nncn1C (stereo not given) | 4.92 |
| CN1N=C(C(=O)NCc2ccc3c(c2)CCCN3C)CCC1=O | 4.41 |
| O=C(O)c1coc(COc2cccc(F)c2)n1 | 5.77 |
| Cn1cccc1C(=O)N1CCC2(CC1)CN(c1ccccn1)CCO2 | 9.54 |
| Cc1nc2c(c(C)c1CC(=O)Nc1ccc(Cl)cc1)c(=O)[nH]n2C | 5.36 |
| COCCC(=O)N1C[C@@H]2COC[C@]2(COCc2cccnc2)C1 | -14.7 |
| O=C(NC1CC1)[C@@H]1CCO[C@@H]2CCN(Cc3ccsc3)C[C@H]21 | -5.38 |
| Cn1cccc1C(=O)N[C@@H]1CN(CC2CC2)[C@@H]2COC[C@@H]21 | -7.14 |
| O=C(c1cc(F)ccc1F)C1CCN(C(=O)c2cccnc2O)CC1 | 2.06 |
| CC(C)=CCN1CCOC(Cn2nc(C)cc2C)C1 (stereo not given) | -8.27 |
| CCOc1cccc(CNc2ccccc2C(=O)OC)c1O | -4.32 |
| Cc1ccc(C(=O)N2CCC3(CC2)NC(=O)CC3c2ccccc2)cn1 (stereo not given) | 0.965 |
| Cc1nnc2n1CCN(C(=O)c1cc(C)n(-c3ccccn3)c1C)C2 | -1.03 |
| Cc1cccc(-n2cc(C(=O)N3CCCC(n4ccnc4)C3)nn2)c1 (stereo not given) | -5.58 |
| O=C1CCCN1Cc1ncn2c1CN(C(=O)c1cccc(F)c1)CCC2 | 3.42 |

Source: ChEMBL document CHEMBL3988442, “University of Dundee, Small-Polar-MMV Screening Library” (2021)
